Screens from PubChem BioAssay.
Compounds with a hit are over-represented: about 2.5% of the library has one in this group of screens.
L3MBTL1 inh – blocks human L3MBTL1; AlphaScreen L3MBTL1–H3K9me1 peptide binding; actives 0.66% (n = 230,000); AID 485360; Potency, µM (doses to about 57.1 µM), for inactives: at the top dose activity, negative = inhibition, most hits filed as inhibitors; note: potency is the fitted concentration of half-maximal effect; % is set by controls: 0 for no effect and ±100 for the full control effect; nearly all actives have a fitted effect of over 60% in size
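Displacement of a biotinylated histone H3(1-15) peptide monomethylated at Lys9 (75 nM) from L3MBTL1 (50 nM) was measured by AlphaScreen after a 30 min room-temperature compound incubation; cefsulodin titration served as intraplate control.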
Pol iota inh – DNA polymerase iota (human) inhibition; Q9UNA4; actives 1% (n = 390,000); Potency, µM (top dose mostly 115 µM), inactives show at the highest dose activity, negative = inhibition, most hits filed as inhibitors; Pol iota fluorescent replication assay, 10 min; AID 588590; note: potency is the fitted concentration of half-maximal effect
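Fluorescent replication assay read twice, at 0 min and 10 min after adding 50 nM (final) substrate. Enzyme (10 nM) and compounds were first incubated 15 min at room temperature; enzyme-free buffer wells were negative controls.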
Pol kappa inh-1 – inhibitors of human DNA polymerase kappa; purified Pol kappa, fluorescent DNA synthesis assay, 10 min; actives 0.53% (n = 400,000); AID 588579; Potency, µM (series often up to 107 µM), inactives show at the top dose activity, negative = inhibition, most hits filed as inhibitors; note: potency is the fitted concentration of half-maximal effect; % is set by controls: 0 for no effect and ±100 for the full control effect
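Enzyme at 10 nM met test compounds for 15 min at room temperature. Substrate addition (50 nM final) began the reaction, which was monitored by fluorescence at 0 and 10 min.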
Pol eta inh-1 – inhibitors of human DNA polymerase eta; actives 1.2% (n = 390,000); Potency, µM (doses to about 114 µM), for the others: at the top dose activity change, negative = inhibition, most hits filed as inhibitors; recombinant Pol eta, fluorescent DNA replication assay; note: potency is the fitted concentration of half-maximal effect; % is set by controls: 0 for no effect and ±100 for the full control effect
Target sequence (Q9Y253 whole entry, looked up): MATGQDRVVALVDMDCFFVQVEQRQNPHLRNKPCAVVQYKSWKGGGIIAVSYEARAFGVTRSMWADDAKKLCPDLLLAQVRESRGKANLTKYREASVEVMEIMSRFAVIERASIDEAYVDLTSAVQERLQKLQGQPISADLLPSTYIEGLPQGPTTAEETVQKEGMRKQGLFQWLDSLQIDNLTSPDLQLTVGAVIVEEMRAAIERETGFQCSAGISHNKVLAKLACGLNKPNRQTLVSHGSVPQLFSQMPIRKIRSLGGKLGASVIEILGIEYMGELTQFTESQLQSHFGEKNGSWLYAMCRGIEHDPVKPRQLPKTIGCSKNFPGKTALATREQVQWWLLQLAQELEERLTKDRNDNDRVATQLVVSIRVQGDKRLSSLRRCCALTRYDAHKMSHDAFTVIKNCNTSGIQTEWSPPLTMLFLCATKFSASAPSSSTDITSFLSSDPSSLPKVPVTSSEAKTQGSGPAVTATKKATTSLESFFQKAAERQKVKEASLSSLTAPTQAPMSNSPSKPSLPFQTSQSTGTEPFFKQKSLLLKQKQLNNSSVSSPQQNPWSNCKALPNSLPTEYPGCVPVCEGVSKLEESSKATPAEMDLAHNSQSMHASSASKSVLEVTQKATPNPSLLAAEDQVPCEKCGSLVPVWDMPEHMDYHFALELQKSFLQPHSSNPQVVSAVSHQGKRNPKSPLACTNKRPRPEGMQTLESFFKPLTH
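Pol eta at 10 nM preincubated with compounds 15 min at room temperature; reaction started with fluorescent substrate (50 nM final) and read kinetically at 0 and 10 min.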
Pol beta inh – inhibitors of human DNA polymerase beta. AID 485314. actives 1.3% (n = 340,000). Pol beta primer extension/strand displacement, fluorescence kinetic. Potency, µM (series often up to 114 µM), for the others: top-dose activity change, negative = inhibition, hits mostly inhibitors; note: potency is the fitted concentration of half-maximal effect; % is set by controls: 0 for no effect and ±100 for the full control effect
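Kinetic readout of DNA synthesis with strand displacement by Pol beta. Compound and 10 nM enzyme sit 15 min at room temperature; 50 nM substrate starts the reaction, read immediately and at 10 min.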
APEX1 inh – blocks human APE1 abasic DNA cleavage; recombinant APE1, TAMRA/BHQ-2 abasic DNA cleavage fluorescence; Potency, µM (doses to about 65.8 µM), for the others: top-dose activity change, negative = inhibition, actives largely listed as inhibitors; actives 0.35% (n = 350,000); AID 2517;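 note: potency is the fitted concentration of half-maximal effect; plate controls were vehicle for no effect and reference inhibitor for full effect; nearly all actives have a fitted effect of over 55% in size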
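Measures dequenching upon AP-site incision of a 5'-TAMRA/3'-BHQ-2 THF-containing duplex, 50 nM; human APE1 0.75 nM after 15 min room-temperature exposure to compound; kinetic three-point read at one-minute spacing.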
GALK inh confirm – galactokinase (human) inhibition, confirmation. actives 70% (n = 150). Potency, µM (series often up to 115 µM), without a hit: at the highest dose activity, negative = inhibition, most hits filed as inhibitors. purified GALK, Kinase-Glo ATP depletion luminescence. shares compounds with Pol eta inh-1
Redox cycling – redox cycling activity in phenol red-HRP assay. shares compounds with Pol eta inh-1. Phenol red-HRP H2O2 redox cycling, absorbance 600 nm. Potency, µM (highest dose often 115 µM), inactives show at the highest dose activity change, negative = H2O2 signal, hits mostly inhibitors. actives 40% (n = 150)
HEK293 tox – counter-screen for GALK inhibitors: HEK293 cell cytotoxicity. actives 10% (n = 170). shares compounds with Pol eta inh-1. Potency, µM (titrated, usually from 46.1 µM), without a hit: top-dose activity change, negative = cytotoxicity, hits mostly inhibitors. HEK-293 viability, ATP luminescence (CellTiter-Glo), 24/48 h; note: potency is the fitted concentration of half-maximal effect; % is set by controls: 0 for no effect and ±100 for the full control effect
Pol kappa inh-2 – Pol kappa (human) inhibition, cherry-pick confirmation | shares compounds with Pol eta inh-1 | purified Pol-kappa, fluorescent strand-displacement substrate | Potency, µM, hits mostly inhibitors | actives 76% (n = 920) | AID 720501; note: potency is the fitted concentration of half-maximal effect
Pol eta inh-2 – confirmation of human DNA polymerase eta inhibitors; shares compounds with Pol eta inh-1; Pol eta primer extension, TAMRA/BHQ fluorescence, 10 min; Potency, µM, usual class: inhibitors; actives 64% (n = 2,600); note: potency is the fitted concentration of half-maximal effect
Starred values were filed as active, the others as inactive; ? = inconclusive; . = no result given; [ ] = remark or other dose. Calls come from the whole dose curve; as a rule, active = well fitted curve in the direction sought with a large enough effect; inconclusive = small, poorly fitted or top-dose-only effect, or another doubt; inactive = no such curve, though single readings can be large; an effect the other way counts as inactive or inconclusive.

SMILES | L3MBTL1 inh | Pol iota inh | Pol kappa inh-1 | Pol eta inh-1 | Pol beta inh | APEX1 inh | Pol eta inh-2 | others
CCCCCC(=O)N1C[C@@H](n2cc(COC(=O)c3ccccc3)nn2)[C@H](O)C[C@@H]1c1ccccc1 | . | . | . | -8.0% | . | . | .
Cc1cc(/C=C2\SC(=O)N(CC(=O)Nc3ccccc3F)C2=O)c(C)n1C | . | 103.6% | 0.7% | -16.3% | 21.0% | 0.4% | .
CCS(=O)(=O)C1=NN2C(=N)/C(=C\c3ccc(OC(=O)c4ccco4)c(Br)c3)C(=O)N=C2S1 | . | . | . | . | 89.1µM* | -21.7% | . | GALK inh confirm=29.8µM*;Redox cycling=0.0%;HEK293 tox=-10.0%
O=C1CCCC2=C1C1(CCC1)N=C(Nc1nc3ccccc3o1)N2 | . | . | . | . | . | . | . | HEK293 tox=-1.0%
O=C(CCn1c(=S)[nH]c2ccccc2c1=O)Nc1cccc(Cl)c1 | . | 28.2% | -7.2% | -17.8% | 0.0% | 21.7% | .
CCC(C)(C)C1CCc2c(sc(NC(=O)c3ccccc3C(=O)O)c2C#N)C1 (stereo not drawn) | -29.5% | 26.4% | -33.1% | ? | -33.6% | -1.6% | . | Pol kappa inh-2=?
O=C(NC1(O)C(=O)c2ccccc2C1=O)c1ccc(C(F)(F)F)cc1 | . | 1.78µM* | -15.1% | 44.7µM* | 34.4% | 0.3% | ? | GALK inh confirm=18.8µM*;Redox cycling=10.6µM*;HEK293 tox=-7.2%
CCCN(CCC)S(=O)(=O)c1ccc(NC(=O)Cc2cccs2)cc1 | . | ? | -35.9% | ? | ? | -9.0% | 75.7*
O=[N+]([O-])c1ccc2c(c1)N([O-])C1(CCCCC1)[N+]2=O | -3.1% | 11.2µM* | ? | 22.4µM* | -1.7% | -5.4% | 84.9*
CCCCCCCCC(=O)c1c(OC)oc(C=O)cc1=O | . | . | . | 22.4µM* | . | . | ? | Pol kappa inh-2=?
C/C(=N\NC(=O)c1ccccc1O)c1cccc(NC(=O)c2ccccc2)c1 | . | -3.0% | 5.6% | -1.1% | 2.8% | 15.7% | .
COc1cc(OC)c2ccc(=O)oc2c1C(CC(=O)N1CCCC1)c1ccc2c(c1)OCO2 (stereo not drawn) | . | 70.8µM* | 50.1µM* | ? | 44.7µM* | ? | ?
CC(/C=C1\SC(=S)N(NS(=O)(=O)c2ccc(C)cc2)C1=O)=C\c1ccccc1 | -16.0% | ? | -14.0% | 39.8µM* | 39.8µM* | -4.4% | ?
O=C(CN1CCN(c2ccccc2O)CC1)NC(c1ccccc1)c1ccccc1 | -3.6% | 15.5% | -0.2% | -14.5% | 11.2% | -1.1% | .
Nc1ccc2nc(-c3cc(Cl)c(N)c(Cl)c3)[nH]c2c1 | 5.7% | -11.2% | ? | ? | ? | 6.9% | .
Cc1snc(S(=O)(=O)/C(C#N)=N/Nc2cccc(C(F)(F)F)c2)c1C#N | . | -2.3% | -21.1% | 1.5% | 21.1% | -3.2% | . | GALK inh confirm=23.7µM*;Redox cycling=0.6%;HEK293 tox=10.5%
O=C(CCCCCN1C(=O)[C@@H]2Cc3ccccc3CN2C1=O)NCCc1ccccc1 | . | 33.3% | 2.9% | -19.8% | 1.8% | 18.2% | .
OCCN(Cc1ccccc1)Cc1ccccc1Cl | 19.6%[11.4 µM] | 26.3% | -3.6% | -15.5% | -23.9% | -3.3% | .
O=[N+]([O-])c1ccc(/C=N/Nc2ccnc3cc(Cl)ccc23)o1 | . | ? | -21.9% | ? | ? | 7.3% | .
CCc1oc(C(=O)O)cc1COC | ? | ? | -28.8% | 28.2µM* | 22.4µM* | ? | 30.1*
CCOc1ccc(C(=O)c2cccs2)cc1 | 6.7% | ? | -8.6% | -0.5% | -1.5% | 24.2% | .
COc1cc2ccc(=O)oc2cc1O | -1.0% | 4.9% | 15.7% | -7.7% | . | 58.1% | .
CC(OC(=O)c1ccc(S(=O)(=O)NCc2ccco2)cc1)C(=O)Nc1ccc(Cl)cn1 (stereo not drawn) | ? | ? | -19.4% | ? | ? | ? | 67.5*
O=C(COc1ccc(F)cc1)Nc1nc(-c2cccnc2)cs1 | . | . | . | 35.5µM* | . | . | ?
CCCCCCCCCCCCC/C=C/[C@@H](O)[C@H](CO)N(C)C | . | . | 1.9%[19.4 µM] | . | . | 3.0% | .
SMILES | L3MBTL1 inh | Pol iota inh | Pol kappa inh-1 | Pol eta inh-1 | Pol beta inh | APEX1 inh | Pol eta inh-2 | others
Cc1cc(C)c2oc(C(=O)Nc3ccc(S(=O)(=O)Nc4ncccn4)cc3)cc(=O)c2c1 | . | 11.3% | 0.5% | -16.4% | 0.7% | . | .
CCOc1cccc(C(=O)N(Cc2ccc(C)o2)C2CCS(=O)(=O)C2)c1 (stereo not drawn) | . | -20.5% | -16.8% | . | 24.5% | . | .
Cc1cccc(/C=C/C(=O)c2cc(Br)ccc(=O)c2O)c1 | . | 0.891µM* | ? | 31.6µM* | ? | -12.4% | ?
Cc1ccc(-c2csc(NC(=O)c3ccno3)n2)cc1 | . | ? | -23.7% | 44.7µM* | 14.1µM* | -1.2% | ?
COc1cccc(NS(=O)(=O)c2ccc3[nH]cc(C(=O)N(C)C4CCCCC4)c(=O)c3c2)c1 | . | ? | -6.2%[60.1 µM] | 56.2µM* | -12.5% | . | ? | Pol kappa inh-2=?
Cc1ccccc1Cn1c2ccccc2c2cnn(CC(=O)NCC(C)c3ccccc3)c(=O)c21 (stereo not drawn) | . | -10.7% | -4.0% | 3.6% | 22.7% | . | .
COc1ccccc1CNC(=O)COC(=O)COc1ccccc1Cc1ccccc1 | -1.0% | 1.2% | -7.8% | -24.8% | . | -1.6% | .
CC(C)CC(NC(=O)/C(=C/c1ccco1)NC(=O)c1ccc(Br)o1)C(=O)O (stereo not drawn) | . | ? | 70.8µM* | 22.4µM* | 0.1% | -2.4% | . | Pol kappa inh-2=?
CC1CCC/C=C/C(=O)c2c(O)cc(O)cc2CC(=O)O1 (stereo not drawn) | . | 17.8µM* | 79.4µM* | 35.5µM* | -15.2% | -5.7% | 75.7*
